Here are results for six molecules from PubChem BioAssay.

Each structure is given as a SMILES string. Results filed as inconclusive are left out. For some assays here: Potency and affinity values are given separately. Activity calls are given as the source filed them.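 Rule for the calls, unless noted: active = compounds lowering colon cancer cell viability after pretreatment blocking the GSK3B kinase; inactive = the rest.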

As a reminder, the inhibition is the drop in the measured response relative to a control, in per cent.

Experiment [1] in a line: stimulators of insulin release from INS-1E, primary screen, cell-based, 5 mM glucose, NPC library (AID 1117329;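 active = compound raises insulin release from rat beta cells at 5 mM glucose, no numeric limit stated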). Conditions: rat INS-1E insulin secretion, at 10 µM, stronger effect = higher value.
Experiment [2] in a line: growth inhibition of GSK3B-pretreated HCT116 cells – cell-based, CellTiter-Glo, 0.2 to 20 µM (AID 1117336). Conditions: HCT116 viability after GSK3B inhibitor, at 20 µM, stronger effect = higher value. On the technique in general: ATP-based viability assays read luminescence as a measure of living cells.
Experiment [3] is described as follows: inhibition of endothelial tube formation, primary screen, imaging, VEGF stimulated, CD31 staining, tube area, NPC library (AID 1117340;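 active = compound that reduces growth-factor-driven endothelial tube area in a mixed cell culture, no cutoff stated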). The note with it: VEGF-stimulated ADSC/ECFC co-culture, at 10 µM, stronger effect = higher value.
Experiment [4] is described as follows: glucagon-like peptide 1 release enhancers, primary assay, NCI-H716 cell line, NPC library (AID 1117341;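 active = compound raises GLP1 secretion from the human gut endocrine cells, with no numeric limit stated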). Conditions: NCI-H716 cells, at 10 µM, stronger effect = higher value.
The nature of experiment [5]: HCT116 colon cancer cell growth inhibition, primary screen, CellTiter-Glo luminescence, NPC library (AID 1117342;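 active = compounds that lower survival of HCT116 colon cancer cells in the luminescence readout, no numeric limit stated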). The note with it: at 20 µM (top of the series).
Experiment [6] can be described thus: CellTiter-Glo luminescent readout of SW480 viability loss, NPC library primary (AID 1117343;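 active = compounds that lower viability of the colon cancer cells in the luminescence readout, with no numeric limit stated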). Conditions: CellTiter-Glo luminescence; at 20 µM (top of the series).
The nature of experiment [7]: decreased DLD-1 cellular survival, CellTiter-Glo luminescent readout, NPC compound collection, primary HTS (AID 1117346;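 active = compounds that lower survival of DLD-1 colon cancer cells in the luminescence readout, no cutoff given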). The note with it: DLD-1 viability, CellTiter-Glo luminescence; at 20 µM (top of the series).
The target of experiment [8] is 6-phosphogluconate dehydrogenase, decarboxylating (Homo sapiens) (UniProt P52209). The experiment in a line: 6PGD enzyme inhibitors, primary screen, biochemical, human, recombinant enzyme, NADPH absorbance (AID 1159550;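 active = at least 20% inhibition of 6-phosphogluconate dehydrogenase activity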). The note with it: recombinant 6PGD, NADPH absorbance 341 nm; at 10 µM; stronger effect = higher value.
Experiment [9] is described as follows: differential killing of epithelial or mesenchymal cells, primary screen, imaging, PC-3E GFP, TEM4-18 mCherry, co-culture (AID 1345086;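 active = compounds killing one labelled cell type while sparing the other, by normalised counts and ratio limits, not self-fluorescent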;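 for all read-outs here: cells exposed to compound for 72 h before imaging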;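 for red/green cell ratio (normalised): normalised mesenchymal count divided by normalised epithelial count so high means epithelial killing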). Conditions: imaging cell counts, at 1 µM; for red/green cell ratio (normalised): actives lie on both sides, counts scaled to control wells, 1 = unselective.
Experiment [10] can be described thus: growth inhibition of DIPG glioma cells, dose response, cell-based, SU-DIPG-XIII, MIPE4.0, CellTiter-Glo, qHTS (AID 1347061; cut-off not given, nearly all actives have AC50 up to about 37 µM;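 note: cells exposed to compound for 48 hours before readout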). Conditions: SU-DIPG-XIII viability, CellTiter-Glo ATP luminescence.
A short description of experiment [11]: growth inhibition of DIPG glioma cells, dose response, cell-based, JHH-DIPG-1, MIPE4.0, CellTiter-Glo, qHTS (AID 1347062; cut-off not given, nearly all actives have AC50 up to about 27 µM). Conditions: JHH-DIPG-1 viability, CellTiter-Glo ATP luminescence.
Experiment [12] in a line: growth inhibition of DIPG glioma cells, dose response, cell-based, SU-DIPG-IV, MIPE4.0, CellTiter-Glo, qHTS (AID 1347063; cut-off not given, nearly all actives have AC50 up to about 30 µM;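 note: compound exposure lasted 48 hours before the viability readout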). The note with it: SU-DIPG-IV viability, CellTiter-Glo ATP luminescence.
Experiment [13] in a line: growth inhibition of DIPG glioma cells, dose response, cell-based, SU-DIPG-XIII, MIPE5.0, CellTiter-Glo, qHTS (AID 1347064; cut-off not given, nearly all actives have AC50 up to about 23 µM). The note with it: SU-DIPG-XIII viability, CellTiter-Glo ATP luminescence.
The target of experiment [14] is Calcium-dependent protein kinase 1 (Plasmodium falciparum (isolate 3D7)) (UniProt P62344). The experiment in a line: PfCDPK1 kinase inhibitors, biochemical, TCAMS library (AID 1159585; cut-off not given, nearly all actives have IC50 up to about 0.98 µM;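 note: inhibitors leave more ATP so luminescence rises with inhibition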). Conditions: recombinant PfCDPK1, Kinase-Glo ATP depletion luminescence.
Experiment [15] deals with Plasmodium falciparum protein kinase 6 (PK6, PF3D7_1337100) (UniProt Q8IDW1). The experiment can be described thus: PfPK6 kinase inhibitors, biochemical, TCAMS library (AID 1159586; call rule not given here). The note with it: recombinant PfPK6, Kinase-Glo ATP depletion luminescence. (In general: Kinase-Glo measures the ATP left after a reaction by luminescence.)
For experiment [16], the target named is Protein kinase 7 (PK7), Plasmodium falciparum 3D7 (PF3D7_0213400) (UniProt Q7YTF7). The experiment in a line: inhibition of Plasmodium PK7 catalytic activity – biochemical, TCAMS antimalarial set, Kinase-Glo luminescence (AID 1159587; call rule not given here). The note with it: recombinant PfPK7, Kinase-Glo ATP depletion luminescence.
For experiment [17], the target named is Calcium-dependent protein kinase 4 (Plasmodium falciparum (isolate 3D7)) (UniProt Q8IBS5). The experiment can be described thus: PfCDPK4 kinase inhibitors, biochemical, TCAMS library (AID 1159588; cut-off not given, nearly all actives have IC50 up to about 0.91 µM). Conditions: recombinant PfCDPK4, Kinase-Glo ATP depletion luminescence.
Experiment [18] is described as follows: growth inhibition of DIPG glioma cells, dose response, cell-based, SU-DIPG-XVII, MIPE5.0, CellTiter-Glo, qHTS (AID 1347060; cut-off not given, nearly all actives have AC50 up to about 26 µM). The note with it: SU-DIPG-XVII viability, CellTiter-Glo ATP luminescence.
The mark [19] stands for this setting: measured here: epithelial PC-3E GFP cell survival.
[20] abbreviates: measured here: mesenchymal TEM4-18 mCherry cell survival.

Chain of 6-phosphogluconate dehydrogenase, decarboxylating (Homo sapiens) (P52209 whole entry, looked up): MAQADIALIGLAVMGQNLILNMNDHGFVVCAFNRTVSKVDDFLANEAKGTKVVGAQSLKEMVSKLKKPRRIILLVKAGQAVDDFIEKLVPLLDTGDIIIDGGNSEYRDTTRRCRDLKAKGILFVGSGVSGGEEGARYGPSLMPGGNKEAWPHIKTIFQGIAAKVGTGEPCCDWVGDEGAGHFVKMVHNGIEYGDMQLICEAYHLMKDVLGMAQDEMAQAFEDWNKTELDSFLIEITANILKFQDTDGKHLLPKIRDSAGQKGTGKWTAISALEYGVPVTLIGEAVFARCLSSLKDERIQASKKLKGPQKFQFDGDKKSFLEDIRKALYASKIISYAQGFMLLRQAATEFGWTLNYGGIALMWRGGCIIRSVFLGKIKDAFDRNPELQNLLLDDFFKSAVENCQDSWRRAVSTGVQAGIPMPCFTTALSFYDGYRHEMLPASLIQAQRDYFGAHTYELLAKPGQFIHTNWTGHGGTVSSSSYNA
Chain of Protein kinase 7 (PK7), Plasmodium falciparum 3D7 (PF3D7_0213400) (Q7YTF7 1-343): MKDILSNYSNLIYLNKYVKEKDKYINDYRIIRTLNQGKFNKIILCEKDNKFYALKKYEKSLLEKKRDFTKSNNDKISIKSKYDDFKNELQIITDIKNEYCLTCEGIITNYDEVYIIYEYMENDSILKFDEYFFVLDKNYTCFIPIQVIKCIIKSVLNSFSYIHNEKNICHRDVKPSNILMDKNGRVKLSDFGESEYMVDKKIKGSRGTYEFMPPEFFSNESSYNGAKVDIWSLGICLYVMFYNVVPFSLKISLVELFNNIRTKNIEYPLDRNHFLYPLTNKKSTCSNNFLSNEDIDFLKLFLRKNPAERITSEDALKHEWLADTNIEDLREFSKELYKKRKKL
Chain of Calcium-dependent protein kinase 4 (Plasmodium falciparum (isolate 3D7)) (Q8IBS5 whole entry, looked up): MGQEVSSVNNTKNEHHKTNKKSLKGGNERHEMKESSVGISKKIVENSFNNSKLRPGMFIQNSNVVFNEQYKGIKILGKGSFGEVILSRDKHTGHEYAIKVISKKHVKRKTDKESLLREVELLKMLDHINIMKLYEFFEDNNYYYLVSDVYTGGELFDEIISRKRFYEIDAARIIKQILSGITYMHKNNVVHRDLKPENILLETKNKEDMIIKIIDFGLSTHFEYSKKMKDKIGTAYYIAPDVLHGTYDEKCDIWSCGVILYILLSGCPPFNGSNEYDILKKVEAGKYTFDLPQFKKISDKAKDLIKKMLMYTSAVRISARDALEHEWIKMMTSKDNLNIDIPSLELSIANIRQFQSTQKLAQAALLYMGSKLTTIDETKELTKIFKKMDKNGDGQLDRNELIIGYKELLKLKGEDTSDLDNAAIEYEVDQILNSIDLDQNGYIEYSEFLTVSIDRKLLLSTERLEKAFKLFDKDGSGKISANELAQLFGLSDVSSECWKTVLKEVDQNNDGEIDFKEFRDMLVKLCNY
Chain of Plasmodium falciparum protein kinase 6 (PK6, PF3D7_1337100) (Q8IDW1 1-305): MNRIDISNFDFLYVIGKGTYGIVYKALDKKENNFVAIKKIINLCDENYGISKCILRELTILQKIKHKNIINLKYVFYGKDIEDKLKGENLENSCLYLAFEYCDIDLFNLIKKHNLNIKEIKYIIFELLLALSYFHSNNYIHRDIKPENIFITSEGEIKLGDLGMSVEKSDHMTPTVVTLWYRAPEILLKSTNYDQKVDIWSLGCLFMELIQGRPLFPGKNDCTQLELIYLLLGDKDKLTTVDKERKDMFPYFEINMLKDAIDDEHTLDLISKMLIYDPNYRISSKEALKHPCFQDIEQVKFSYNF
Chain of Calcium-dependent protein kinase 1 (Plasmodium falciparum (isolate 3D7)) (P62344 whole entry, looked up): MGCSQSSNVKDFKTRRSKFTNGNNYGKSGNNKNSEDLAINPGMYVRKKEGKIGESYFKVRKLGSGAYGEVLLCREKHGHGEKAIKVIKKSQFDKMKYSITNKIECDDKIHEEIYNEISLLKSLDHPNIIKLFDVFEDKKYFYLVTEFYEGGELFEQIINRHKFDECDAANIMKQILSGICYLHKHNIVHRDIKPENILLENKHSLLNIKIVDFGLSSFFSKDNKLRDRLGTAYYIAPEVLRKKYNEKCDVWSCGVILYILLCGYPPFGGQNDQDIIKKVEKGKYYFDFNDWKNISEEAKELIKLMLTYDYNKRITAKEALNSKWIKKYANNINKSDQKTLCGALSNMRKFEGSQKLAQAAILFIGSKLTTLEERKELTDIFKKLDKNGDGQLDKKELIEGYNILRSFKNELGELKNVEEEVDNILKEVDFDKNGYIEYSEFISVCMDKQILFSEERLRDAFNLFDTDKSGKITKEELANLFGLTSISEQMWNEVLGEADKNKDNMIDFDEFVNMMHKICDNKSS

With `Cc1ccccc1N1C(=O)c2cc(S(N)(=O)=O)c(Cl)cc2NC1C` (configuration not stated), the insulin secretion stimulation in experiment [1] is 1.1% (inactive). Further, in [2], the viability decrease was -5.6% (inactive). Further, the tube area decrease in experiment [3] is -5.3% (inactive). In addition, in experiment [4], the GLP1 secretion stimulation is -1.9% (inactive). The inhibition of viability in experiment [5] was 0.8% (inactive). Also, the viability decrease (inhibition) in experiment [6] was -18.3% (inactive); in experiment [7] it was -5.3% (inactive). For the same molecule, the inhibition in experiment [8] is -11.8% (inactive). Moreover, the red/green cell ratio (normalised) in [9] was 1.25 (inactive). Also, the values for the normalised cell number in [9] (setting [19]) and in [9] (setting [20]) were 1.15 and 1.44, respectively. Further, the outcome in [10], in experiment [11] and in [12] was inactive.
As to `CCOC(=O)[C@H](CCc1ccccc1)N[C@@H](C)C(=O)N1CCC[C@H]1C(=O)O`, the insulin secretion stimulation in experiment [1] was 0.7% (inactive). In addition, the viability decrease in [2] is 1.3% (inactive). Moreover, the tube area decrease in experiment [3] is -1.3% (inactive). The GLP1 secretion stimulation in experiment [4] is 19.8% (inactive). Also, the inhibition of viability in experiment [5] was -3.77% (inactive). Further, the viability decrease (inhibition) in experiment [6] was 12.5% (inactive); in [7], 3.4% (inactive). Besides, the inhibition in [8] is -2.48% (inactive). In addition, the red/green cell ratio (normalised) in experiment [9] was 0.88 (inactive). Further, the normalised cell number in [9] (setting [19]) is 1.12; in experiment [9] (setting [20]) it was 0.99. The call in experiment [10], in [11], in experiment [12] and in experiment [13] was inactive.
Take `O=C(Nc1cccc(C2=NCCN2)c1)Nc1cccc(C2=NCCN2)c1`: in experiment [1], the insulin secretion stimulation was 0.05% (inactive). Besides, the viability decrease in [2] was 72.2% (active). In addition, the tube area decrease in experiment [3] is -57.4% (inactive). Further, the GLP1 secretion stimulation in [4] is -1% (inactive). Besides, the inhibition of viability in [5] is 70.7% (active). The viability decrease (inhibition) was 52.2% (active) in experiment [6] and 60.8% (active) in [7]. The outcome in experiment [14], in [15], in [16] and in experiment [17] was inactive.
For `Cc1nc(N)nc(N)c1-c1ccc(Cl)c(Cl)c1`, the insulin secretion stimulation in experiment [1] is 1.95% (inactive). In addition, in experiment [2], the viability decrease was 101% (active). Further, the tube area decrease in experiment [3] is -11.8% (inactive). In [4], the GLP1 secretion stimulation is 2.8% (inactive). Further, the inhibition of viability in experiment [5] is 95.5% (active). Also, the viability decrease (inhibition) was 131% (active) in experiment [6] and 68.5% (active) in [7]. For the same molecule, the outcome in experiment [14], in [15], in experiment [16] and in experiment [17] was inactive.
For the molecule `Nc1ccc(S(N)(=O)=O)cc1`, the insulin secretion stimulation in experiment [1] is -1.2% (inactive). Further, the viability decrease in experiment [2] was 3.9% (inactive). In experiment [3], the tube area decrease is -8.1% (inactive). For the same molecule, the GLP1 secretion stimulation in experiment [4] is 2.3% (inactive). For the same molecule, in experiment [5], the inhibition of viability was -0.4% (inactive). Further, the results for the viability decrease (inhibition) in experiment [6] and in experiment [7] were 6.8% (inactive) and 25.1% (inactive), respectively. Also, the inhibition in experiment [8] was 7.71% (inactive). The outcome in experiment [18], in experiment [10], in experiment [11], in experiment [12] and in [13] was inactive.
Turning to `CNC[C@H](O)c1ccc(O)c(O)c1`, the insulin secretion stimulation in experiment [1] is -2.3% (inactive). Moreover, the viability decrease in [2] was 31.1% (inactive). Further, in experiment [3], the tube area decrease is -5.3% (inactive). In addition, the GLP1 secretion stimulation in [4] is 2.1% (inactive). Further, the inhibition of viability in [5] is -7.2% (inactive). The viability decrease (inhibition) is 64.8% (active) in experiment [6] and 23.9% (inactive) in experiment [7]. In [8], the inhibition was -1.63% (inactive). Besides, the call in experiment [18], in [10], in experiment [11], in experiment [12] and in [13] was inactive.
